Screening data as filed in PubChem BioAssay.
12-LOX inh = ALOX12 (human) lipoxygenase inhibition | 580,000 compounds, 1.1% hits | P18054 | Potency, µM (series often up to 108 µM), inactives show at the top dose activity change, negative = inhibition, most hits filed as inhibitors | AID 1671190 | purified 12hLO, xylenol orange hydroperoxide absorbance; note: potency is the fitted concentration of half-maximal effect; % is set by controls: 0 for no effect and ±100 for the full control effect
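Purified human 12hLO (150 nM final) in 25 mM Hepes, 0.01% Triton X-100, pH 7.0 was preincubated 15 min at room temperature with compound. Then 40 uM arachidonic acid was added, 30 min. Hydroperoxide was read by Fe-XO absorbance ratio 573/405 nm.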
Nrf2 inh = Nrf2 pathway inhibition. 360,000 compounds, 2.1% hits. Potency, µM (series often up to 46 µM), without a hit: top-dose activity change, negative = inhibition, actives largely listed as inhibitors. A549 ARE-Fluc reporter, luciferase luminescence, 18-24 h. AID 504444; note: potency is the fitted concentration of half-maximal effect; % is set by controls: 0 for no effect and ±100 for the full control effect; nearly all actives have a fitted effect of over 60% in size
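A549 ARE_Fluc cells (5000/well, 5% FBS OPTI-MEM) pre-incubated 2 h, then treated with compounds 18-24 h at 37C/5% CO2 in concentration-response. CellTiter-Fluor viability read first; BugLite luciferase luminescence after 15 min at room temperature gives Nrf2 activity.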
mIDH1 inhibitor = blocks human mutant IDH1 R132H enzyme; IDH1-R132H enzyme, NADPH consumption, diaphorase/resazurin fluorescence; Potency, µM (top dose mostly 76.6 µM), without a hit: top-dose activity change, negative = inhibition, most hits filed as inhibitors; 390,000 compounds, 0.093% hits; O75874; note: potency is the fitted concentration of half-maximal effect; % is set by controls: 0 for no effect and ±100 for the full control effect; nearly all actives have a fitted effect of over 65% in size
Target sequence (O75874 whole entry R132H, stated change not applied): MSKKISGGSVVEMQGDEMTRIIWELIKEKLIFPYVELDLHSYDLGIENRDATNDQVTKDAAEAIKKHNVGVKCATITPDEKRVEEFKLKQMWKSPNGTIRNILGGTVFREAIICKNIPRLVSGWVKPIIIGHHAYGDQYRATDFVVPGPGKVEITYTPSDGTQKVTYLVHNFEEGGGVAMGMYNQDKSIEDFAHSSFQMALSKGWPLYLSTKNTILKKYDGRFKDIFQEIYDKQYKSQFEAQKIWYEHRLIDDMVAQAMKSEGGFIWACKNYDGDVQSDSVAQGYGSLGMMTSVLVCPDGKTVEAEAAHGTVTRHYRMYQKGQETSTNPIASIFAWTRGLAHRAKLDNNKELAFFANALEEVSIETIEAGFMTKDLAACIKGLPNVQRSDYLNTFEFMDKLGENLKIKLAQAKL
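IDH1-R132H (0.5 ug/mL) preincubated 30 min with compound, then NADPH (0.016 mM) and alpha-KG (2 mM) added; 80 min at RT, pH 7.5. Remaining NADPH coupled via diaphorase/resazurin to fluorescence (540/590 nm); concentration-response curves normalized to no-enzyme control.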
A549 tox = counter-screen for Nrf2 inhibitors: cytotoxicity in A549 cells; A549 ARE-Fluc cells, CellTiter-Fluor viability, 18-24 h; Potency, µM (highest dose often 46 µM), for the others: at the highest dose activity change, negative = cytotoxicity, most hits filed as inhibitors; 390,000 compounds, 0.16% hits; AID 504648; note: potency is the fitted concentration of half-maximal effect; % is set by controls: 0 for no effect and ±100 for the full control effect
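A549 ARE_Fluc cells in 5% FBS OPTI-MEM were exposed to compounds in concentration-response for 18-24 h at 37 deg C. Viability was read by CellTiter-Fluor fluorescence (Ex 405/Em 525) after 30 min, before the luciferase read.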
Nrf2 activator = Nrf2 pathway activation; AREc32 ARE-luciferase reporter (MCF7-derived line), luminescence, 24 h; Potency, µM (series often up to 46.1 µM), for the others: at the top dose activation, hits mostly activators; 410,000 compounds, 0.31% hits; note: potency is the fitted concentration of half-maximal effect; % of control where 0% means no effect; nearly all actives have a fitted effect of over 65% in size
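For detection, Steady-Glo was added and plates sat 30 min at RT; before that, AREc32_Fluc cells grown overnight in OPTI-MEM/5% FBS had been treated with 23 nL compound for 24 hr at 37 deg C.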
LDHA block = inhibitors of human lactate dehydrogenase A; P00338; purified LDHA, NADH/diaphorase-resazurin fluorescence; hits give low values; activity change, % (values are at about 110 or 230 µM); 480,000 compounds, 0.15% hits; in the data active = activity change below about -30%; inconclusive = mostly about -25% to -30%;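 note: plate controls were DMSO wells for no effect and wells without enzyme for full effect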
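Remaining NADH was detected by diaphorase (0.133 mg/mL) converting 37 µM resazurin to fluorescent resorufin, read at 0 and 20 minutes. The preceding 5-minute room-temperature reaction used 2 nM LDHA, 0.2 mM sodium pyruvate and 0.06 mM NADH at pH 7.4.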
* = called active by the depositor; ? = inconclusive; nt = no result given; ! = repeats disagree; [ ] = dose if it differs, or a comment. Compounds with a hit are over-represented: about 2.7% of the library has one in this group of screens. Unless noted, calls come from the whole dose curve; as a rule, active = well fitted curve in the direction sought with a large enough effect; inconclusive = small, poorly fitted or top-dose-only effect, or another doubt; inactive = no such curve, though single readings can be large; an effect the other way counts as inactive or inconclusive.

SMILES | 12-LOX inh | Nrf2 inh | mIDH1 inhibitor | A549 tox | Nrf2 activator | LDHA block
Cc1ccc(/C=C(\C#N)C(=O)Nc2ccc(Br)cc2)o1 | 5.5% | 11.3% | nt | 4.8% | 19.6% | -0.1
CCN(CC)c1ccc(N=Nc2nn(C)c(C)c2[N+](=O)[O-])cc1 | -6.0% | ? | 5.1% | 20.6µM* | 3.2% | 1.0
O=C(Nc1cccc(S(=O)(=O)N2CCCC2)c1)c1ccc2c(=O)n3c(nc2c1)CCCCC3 | -17.1% | 11.6µM* | 2.0% | -16.8% | -0.2% | -3.6
Nc1ccc(C(F)(F)F)c(C(F)(F)F)c1 | -18.1% | nt | nt | nt | nt | 5.6
O=C(CCNc1ccc(Cc2ccncc2)cc1)c1cccc([N+](=O)[O-])c1 | 5.6% | 14.6µM* | -1.2% | -8.1% | ? | 2.3
C=CCNC(=O)NC(=O)CN(C)Cc1ccccc1Br | -0.6% | nt | nt | nt | nt | 5.5
Cc1ccc(N(Cc2ccccc2)C(=O)c2ccc(C)c(S(=O)(=O)N3CCOCC3)c2)cc1 | -15.9% | 14.6µM* | 2.5% | -18.3% | 1.3% | -8.5
CCCCOc1ccc(C(=O)Nc2ccncc2)cc1 | 0.0% | 9.2µM* | 4.9% | -7.9% | 3.9% | -3.4
CC(=O)N1CCN(C(=O)c2sc3ncnc(NCC4CCCO4)c3c2C)CC1 (stereo not given) | 13.0% | nt | nt | nt | nt | nt
CC1(C)COC(c2cc([N+](=O)[O-])ccc2Cl)=N1 | 0.0% | nt | -1.2% | -2.3% | -0.6% | -7.4
O=C(Nc1ccc(OC(F)F)cc1)Nc1cccc(C(F)(F)F)c1 | -26.9% | 20.6µM* | 4.0% | ? | 0.1% | -0.3
S=C(NCc1ccccc1)NCc1ccccc1 | -3.1% | 4.4% | -0.6% | -5.3% | -0.2% | -3.4
COc1cccc(-c2cc(NCc3cccc(C)c3)ncn2)c1 | -24.5% | nt | nt | nt | nt | nt
Cc1nc2ccc(NC(=O)c3ccc(S(=O)(=O)N(C)C)cc3)cc2s1 | -5.0% | ? | 0.0% | 0.9% | 0.4% | -3.9
Cc1ccc(NC(=O)c2ccc(OCc3c(C)noc3C)cc2)c(C)c1 | 3.8% | 23.1µM* | -3.4% | -7.4% | 0.2% | -4.5
CC1=C(C(=O)N2CCOCC2)C(c2cc(Br)ccc2F)C2=C(CC(C)(C)CC2=O)N1 (stereo not given) | 10.8% | nt | nt | nt | nt | 5.6
COc1ccc(C(=O)n2nc(-c3ccco3)nc2NCc2cccs2)cc1OC | 7.94µM* | 4.5% | 0.9% | 4.8% | 8.0% | 3.9
Cc1ccc(SCCN2CCN(Cc3ccccc3)CC2)cc1 | ? | 10.2% | 4.7% | 18.9% | -0.3% | -30.9*
CCCc1nc2ccccc2c(C(=O)OCC(=O)NCc2ccc3c(c2)OCO3)c1CC | -16.9% | 20.6µM* | -11.0% | ? | -0.7% | -3.8
O=C(c1ccco1)N1CCN(CCCCOc2cccc3ccccc23)CC1 | 44.7µM* | ? | 5.4% | 2.6% | 0.0%[9.22 µM] | 4.4
O=S(=O)(c1ccc(NC(=S)NC23CC4CC(CC(C4)C2)C3)cc1)N1CCCCC1 | 44.7µM* | nt | 9.6% | nt | 2.4% | -2.0
Cc1cc(S(=O)(=O)NC[C@H]2O[C@@H](n3ccc(N)nc3=O)[C@H](O)[C@@H]2O)c(C)s1 | 0.0% | nt | 0.2% | nt | -0.4% | -30.6*
CCCCn1c(-c2csc(C(C)C)c2)n[nH]c1=S | ? | -19.5% | 6.9% | 3.1% | 0.6% | -10.0
Oc1c(-c2cc(-c3ccco3)[nH]n2)ccc2ccccc12 | ? | ? | 14.8% | -1.9% | ? | 3.4
CCc1ccc(Nc2ccc3cc(S(=O)(=O)N4CCCC4)ccc3n2)cc1 | 14.1µM* | nt | nt | nt | nt | -0.1
O=C(Nc1cc(C(F)(F)F)ccc1N1CCOCC1)c1n[nH]c(=O)c2ccccc12 | -19.0% | -15.2% | 11.7µM* | -15.2% | 4.3% | -4.6
COc1cccc(NC(=O)CCC2CCN(S(=O)(=O)c3ccccc3)CC2)c1 | 36.0% | nt | nt | nt | nt | nt
